Assay results reported in PubChem BioAssay (NCI).
Compounds without any hit were thinned out: in the full panel of roughly 79,000, 15% have a hit. Unmarked numbers belong to inactive results. Rule as the data show it: active = growth inhibition above about 70%; inactive = the rest. Where a SMILES comes first, the peptide text is derived from it. [ ]: non-standard residue; d: D form. ξ: configuration not given here. ξV = CC(C)C(N)C(=O)O

Assay: NCI Yeast Anticancer Drug Screen. Data for the bub3 strain (AID 167)
Conditions: S. cerevisiae bub3 mutant strain, at 50.0 µM, active compounds read high
In short: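 Inhibition values come from growth of compound-treated mutant yeast normalised to vehicle-treated controls.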
In the case of Nc1nc(N)nc(-c2ccc([N+](=O)[O-])o2)n1, the growth inhibition is reported as 12.2%. O=C(O)CC1C(=O)OC2C3COC(=O)c4cc(O)c(O)c(O)c4-c4c(cc(O)c(O)c4O)C(=O)OC2C(OC(=O)c2cc(O)c(O)c4c2C1C(O)C(=O)O4)C(OC(=O)c1cc(O)c(O)c(O)c1)O3 (stereo not given) gave a growth inhibition of 35.5%. Work on CSc1ncnc2c1ncn2CCC(=O)O yielded a growth inhibition of -13.9%. For CCN(CC)C(=O)C(C)n1cc(C)c(=O)[nH]c1=O (stereo not given), the growth inhibition was -2.55%. Work on Cc1ccc(C(=O)c2ccccc2)cc1 yielded a growth inhibition of -0.6%. Work on Nc1cnccc1NCC(O)c1ccccc1 (stereo not given) yielded a growth inhibition of -1.5%. Work on N#Cc1cc([N+](=O)[O-])ccc1NC(=O)/C(=N\NC(=O)c1ccncc1)C(c1cnc2ccc([N+](=O)[O-])cc2n1)[N+](=O)[O-] (stereo not given) yielded a growth inhibition of 25.4%. For C=C(CN(C)C)c1ccccn1, the growth inhibition was -13.3%. Nc1ccc(N=Nc2ccc(OCCN(CCO)CCO)cc2)c(N)n1 gave a growth inhibition of 21.6%. CC1Cn2c(nccc2=O)S1 (stereo not given) showed a growth inhibition of 3.5%. CC(C)C1c2ccccc2C(=O)C1C(N)=O (stereo not given) showed a growth inhibition of -4.55%. CCN(CC)S(=O)(=O)c1ccc(N)cc1 gave a growth inhibition of -2.2%. Compound CC(C)C(N)C(=O)NCC(=O)NCC(=O)O (stereo not drawn) (H-[ξV]-Gly-Gly-OH) has a growth inhibition of -28.8%. CN1CC2(CO)C(c3ccccn3)N(C)C(c3ccccn3)C(CO)(C1)C2O (stereo not given) gave a growth inhibition of -0.6%. CCCCN1C(=O)c2cc(=O)[nH]c(O)c2C1C (stereo not given) showed a growth inhibition of -27.1%. In the case of CCCCCN(CCCCC)CC(O)c1cc(-c2ccccc2)nc2c(Cl)cc(Cl)cc12 (stereo not given), the growth inhibition is reported as 46.5%. In the case of O=C(Nc1cccc(O)c1)C(O)C(O)C(O)C(O)CO (stereo not given), the growth inhibition is reported as 9.05%. CCN(CC)CCSc1cc(C)c2ccc(N)nc2n1 showed a growth inhibition of 8.6%. Compound CCN1CCCN(CC)C1=O has a growth inhibition of -0.45%. C[Si](C)(C)O[Si](C)(C)CCl showed a growth inhibition of -6.2%. Work on CCN(CC)C(=O)Cn1c2c(c3ccccc31)CCCC2 yielded a growth inhibition of -2.6%. Work on COc1cc(O)c(C(=O)C2Cc3ccccc32)c(OC)c1 (stereo not given) yielded a growth inhibition of 9.1%. Work on C=C/C=N/Nc1ccc([N+](=O)[O-])cc1[N+](=O)[O-] yielded a growth inhibition of 2.4%. NCCCCC(N)C(=O)O (stereo not given) showed a growth inhibition of -2.1%. Compound CCOC(=O)c1c(O)csc1C has a growth inhibition of -6.05%. For CC(=O)OC(C)(C)[C@@H]1CC[C@H](C)C2=C(C1)[C@@H](C)CC2, the growth inhibition was -16.1%. Compound NCc1ccc(S(=O)(=O)Nc2cc(Br)cc(Br)c2)cc1 has a growth inhibition of 12%. COc1ccc(-n2[nH]nc(C(N)=O)c2=O)cc1 gave a growth inhibition of -24.6%. CN(C)Cc1cc(C(C)(C)CC(C)(C)C)cc(Br)c1O gave a growth inhibition of 39.7%. Compound Cc1cc2[nH]c3c(C#N)c4c(c(=O)n3c2cc1C)CCCC4 has a growth inhibition of -5.85%. Compound COc1ccc(/C=C2\C(=O)N(C(=O)c3ccc(NC(C)=O)cc3)N=C2C)cc1 has a growth inhibition of -20.9%. Compound CC(O)CSCC(C)O (stereo not given) has a growth inhibition of -7.7%. NNC(=S)N/N=C/C(Cl)=C(\Cl)C(=O)O showed a growth inhibition of 0.1%. In the case of COc1ccc(N)c(C(O)CCNC(C)=O)c1 (stereo not given), the growth inhibition is reported as -43.5%. Compound CCOc1ccc(N2N=C(C)CCC2=O)cc1 has a growth inhibition of 6.15%. N#CCC(=O)N/N=C(\C(=O)Nc1ccc(Cl)c(Cl)c1)C1CN(c2ccccc2)N=C1N (stereo not given) gave a growth inhibition of 0.45%. CC(C)CCCC(C)C1CCC2C3CC=C4CC(P(=O)(c5ccccc5)c5ccccc5)CCC4(C)C3CCC12C (stereo not given) showed a growth inhibition of 5.75%. In the case of O=C(N/N=C/c1ccccn1)c1ccccc1, the growth inhibition is reported as 13.3%. Work on CCCCNC(C(=O)c1ccccc1)c1ccccc1 (stereo not given) yielded a growth inhibition of 13.9%. In the case of CN1CCC=C(COC(=O)C(C)(C)C)C1, the growth inhibition is reported as 5.45%.
